In all, about 96,000 compounds went through this assay and about 19,000 (20%) were called active. Not all results are given here. Unmarked numbers belong to inactive results.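 The calls were made as follows: active = blocking of liver enzyme CYP2C9 beyond about 50% at 5 µM (limit read from the data); inactive = the rest.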

The target in the assay is Cytochrome P450 2C9 (Homo sapiens) (UniProt P11712). Nature of the assay: blockers of cytochrome P450 2C9 activity – biochemical, luminescence, ADME assay, primary screen (AID 777). The following applies: CYP2C9 Supersomes, luciferin-H conversion, at 5 µM, active compounds read high.
Chain of Cytochrome P450 2C9 (Homo sapiens) (P11712 whole entry, looked up): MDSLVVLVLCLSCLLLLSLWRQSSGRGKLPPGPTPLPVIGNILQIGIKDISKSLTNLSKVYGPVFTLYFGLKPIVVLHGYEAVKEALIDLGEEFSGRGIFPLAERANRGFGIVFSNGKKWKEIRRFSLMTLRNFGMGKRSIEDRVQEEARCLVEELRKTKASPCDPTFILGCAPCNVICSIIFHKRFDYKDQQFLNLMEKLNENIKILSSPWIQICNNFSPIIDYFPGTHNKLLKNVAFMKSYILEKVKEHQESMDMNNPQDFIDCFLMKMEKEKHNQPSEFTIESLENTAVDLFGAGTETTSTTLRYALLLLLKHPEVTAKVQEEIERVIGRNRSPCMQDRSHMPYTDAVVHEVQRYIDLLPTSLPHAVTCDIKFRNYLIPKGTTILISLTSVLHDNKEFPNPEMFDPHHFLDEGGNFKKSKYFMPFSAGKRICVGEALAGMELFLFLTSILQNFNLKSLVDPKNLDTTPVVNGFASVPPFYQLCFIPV
On to `COc1ccccc1N1CC(C(=O)Nc2ccc(S(=O)(=O)N3CCOCC3)cc2)CC1=O` (centres undefined), for which the inhibition (as a rule, the drop in the measured response relative to a control, in per cent) is 8.1%. `O=C(CSc1nnc(-c2ccco2)n1Cc1ccccc1)NC(=O)NCc1ccco1`: the inhibition is 29.5%. As for `COc1ccc(/C(O)=C2/C(=O)C(=O)N(CC3CCCO3)C2c2ccc(OC)c(OC)c2)cc1` (centres undefined), the inhibition was 35.9%. With `CNC(=O)c1ccc2nc(NC(C)=O)sc2c1`, the inhibition is 21.5%. To `CCCn1c(SCC(=O)N2CCc3ccccc32)nnc1-c1ccncc1` belongs 45.9%; to `CCCc1nc(-c2ccccc2O)n(-c2ccccc2)n1`, -16.7%; to `O=C(c1ccc2c(c1)N(Cc1ccc(F)cc1)C(=O)CS2)N1CCOCC1`, 1.7%.

For the molecule `COC(=O)c1ccccc1NC(=O)CN(Cc1ccc(Cl)cc1)S(C)(=O)=O`, the inhibition was 55.5% (active).

In the case of `O=C(/C=C/c1ccccc1)N/C(=C/c1ccccc1)C(=O)Nc1ccccc1O`, the inhibition is 62.7% (active). Consider `C=CCn1c(C)cc(C(=O)CN2C(=O)c3ccccc3C2=O)c1C`, for which the inhibition was -61.6%. To `CCOC(=O)CSc1nnc(NC(=O)c2cccc(S(=O)(=O)N3CCCCC3)c2)s1` belongs 35.5%.

In the case of `CCCCCCn1c(SCC(=O)c2ccccc2)nc2c1c(=O)[nH]c(=O)n2C`, the inhibition was 18.7%. For `ONC(=Nc1ccccc1)c1ccccc1Cl`, the inhibition is 2.1%. Regarding `CC(C)c1nnc(NC(=O)C2CCCN2S(=O)(=O)c2ccc(Cl)cc2)s1` (centres undefined), the inhibition was 86.2% (active). To `CCCNC(=O)c1ccccc1NC(=O)CSCc1ccc(OC)cc1` belongs 15.3%. On to `O=C(CSc1nc2ccccc2o1)N1CCN(c2ccccc2)CC1`, for which the inhibition is 29.7%. Consider `COc1c(Br)cc2c(C)c(C(=O)N3CCOCC3)oc2c1Br`, for which the inhibition is -33.9%. As for `COc1ccc(C(=O)n2nc(-c3ccc(Cl)cc3)nc2N)cc1OC`, the inhibition was -12.4%.

On to `Nc1nc(C23CC4CC(CC(C4)C2)C3)cs1`, for which the inhibition was 73.6% (active). With `Cc1ccc(N(CC(=O)Nc2cc(C)cc(C)c2)S(=O)(=O)c2cccc3nonc23)cc1`, the inhibition was 48.7%. The figure for `O=C(CSc1nnc(-c2ccncc2)n1C1CCCCC1)Nc1ccccc1` is 38.6%. To `O=C(Nc1cccc2ccccc12)c1onc2c1CCCC2` belongs -38.6%. `COCCOCCn1cnc2ccccc21`: the inhibition was 0%.

With `Cc1cc(=O)oc2ccc(OCC(=O)O)cc12`, the inhibition was 11.6%.

Regarding `CC(C)C(C)NC(=O)COc1ncnc2ccccc12` (centres undefined), the inhibition was 14.1%. For the molecule `CCOC(=O)c1cc2occc2n1CC(=O)NC1CCC(C)CC1` (centres undefined), the inhibition is 22%. To `COc1ccc(NC(=O)ON=C2c3ccccc3-c3ccccc32)cc1` belongs 16%; to `CC(C)(C)c1ccc(OC2=CS(=O)(=O)c3ccccc32)cc1`, 79% (active); to `CCCCCOC(=O)c1ccc(N2C(=O)C3C4C=CC(C4)C3C2=O)cc1` (centres undefined), 46.3%. To `CC(C)OCCCNC(=O)C1CC(=O)N(C2CCCCCCC2)C1` (centres undefined) belongs -4.2%; to `O=C1Nc2ccccc2C12Nc1ccccc1S2` (centres undefined), 37.5%; to `COC(=O)c1c(-c2ccc(C)cc2)csc1N`, 31.9%. As to `COCCn1nnnc1CN1CCC(NC(=O)Nc2cccc(OC)c2)CC1`, the inhibition is -12.7%.

With `COc1cc(SC)ccc1C(=O)NCCOc1ccccc1Cl`, the inhibition was 28.9%.

Regarding `CCN1CCC(=NNC(=O)c2ccc(C)c([N+](=O)[O-])c2)CC1`, the inhibition was 7.3%. The figure for `Cc1noc(C)c1C(=O)OCC(=O)/C=C1\N(C)c2ccccc2C1(C)C` is 55.7% (active). To `CCOC(=O)N1CCN(C(=O)CNC(=O)Cc2ccc(Cl)cc2)CC1` belongs 10.1%; to `COc1ccc(OC)c(NC(=O)CCN2CCC(C)CC2)c1`, 5.1%; to `COc1ccc(C(c2nnnn2Cc2cccs2)N2CCN(c3ccccc3)CC2)cc1OC` (centres undefined), 61.5% (active). `COc1ccc(N2C(=O)C3CCCN3C2c2cc(OC)c(OC)cc2OC)cc1` (centres undefined): the inhibition was -1.9%. As for `COc1ccc(O)c(C(=O)c2cnc3onc(C(C)C)c3c2)c1`, the inhibition is 96.6% (active).

As for `COc1ccc(OCC(=O)NNC(=O)c2ccc(-c3ccccc3)cc2)cc1`, the inhibition was -3.2%. To `C=CCOC(=O)C1=C(C)NC(C)=C(C(=O)OCC=C)C1c1cccs1` belongs 96.8% (active); to `Cc1ccc(-n2c(SCC(=O)Nc3ccc4c(c3)OCO4)nnc2-c2ccccn2)cc1`, 43%; to `O=C(Nc1ccccc1[N+](=O)[O-])C1C(c2ccccc2)=C1c1ccccc1`, 18.8%. To `COc1cccc2cc(C(=O)N(C)C)c(=O)oc12` belongs -103%; to `Cc1cccc(COc2ccccc2/C=N/Nc2ccc([N+](=O)[O-])cc2)c1`, 43.5%; to `CCc1nnc(NC(=O)CSc2nnc(COc3ccc(C#N)cc3)n2-c2ccccc2)s1`, 30.3%. `O=C1C=C(c2ccc(Cl)cc2)C(=O)N1Nc1ccccc1`: the inhibition is 45.5%. Take `CC(C)(C)c1csc(NC2=NS(=O)(=O)c3ccccc32)n1`: the inhibition is 17.4%. `CCN(CC)C(=O)CSc1nnc(-c2ccc(S(=O)(=O)NCc3ccccc3Cl)cc2)o1`: the inhibition was 25.8%.

With `COc1ccc(S(=O)(=O)NCc2ccc(C(=O)N(C)Cc3ccco3)cc2)cc1`, the inhibition is 63.2% (active).

On to `COc1ccc(CNC(=O)C2CCC(CNc3c(N4CCOCC4)c(=O)c3=O)CC2)cc1` (centres undefined), for which the inhibition is -7.6%.

With `O=C1c2ccccc2C(=O)N1c1ccccc1S(=O)C(F)(F)F` (centres undefined), the inhibition is -4%. Regarding `Cc1cc(C)nc(SCc2ccccc2C#N)n1`, the inhibition was -24.8%. For the molecule `CCOC(=O)c1cccc(NC(=O)C2CCCN(S(=O)(=O)c3cnc[nH]3)C2)c1` (centres undefined), the inhibition is 95.6% (active). To `Cn1cnc([N+](=O)[O-])c1Sc1ccccc1` belongs 8.6%.

For `COc1cc(OC)c(C(=O)NC2CC(C)(C)NC(C)(C)C2)cc1OC`, the inhibition was -0.9%. For the molecule `Cc1nc2ccc(S(=O)(=O)NCC(=O)O)cc2s1`, the inhibition was -5.2%. On to `O=C(CC(O)(C(F)(F)F)C(F)(F)F)Nc1ccc(Cl)c(Cl)c1`, for which the inhibition was 65% (active). For the molecule `CC(NC(=O)c1ccco1)C(=O)Nc1nc(-c2ccccn2)cs1` (centres undefined), the inhibition was 9.7%. With `Cc1cccc2nc(CNc3ccc(F)cc3)cn12`, the inhibition is 38.8%. To `C=CCOc1nc2c(c(=O)n(C)c(=O)n2C)n1Cc1ccc(Cl)cc1Cl` belongs 8.1%; to `Cc1ccc(-c2cc(C(=O)N/N=C/C=C/c3ccco3)c3ccccc3n2)cc1C`, 34%. Turning to `Cn1c2c(c(=O)n(C)c1=O)C(c1ccc(O)cc1)Nc1ccccc1O2` (centres undefined), the inhibition was 19.1%. The figure for `Cc1ccccc1N1C(=O)C2ON(c3ccccc3)C(c3ccncc3)C2C1=O` (centres undefined) is 65.9% (active); for `CCOC1CS(=O)(=O)CC1OCC` (centres undefined) it is -5.4%; for `O=C(NCc1ccccn1)c1cc(-c2ccccc2Cl)on1` it is -163%.

For the molecule `CCC1CCCCN1C(=O)Nc1cccc(NC(=O)N2CCCCC2CC)c1` (centres undefined), the inhibition was -13.6%. Turning to `Cc1nc2nc(CSc3nc4ccccc4s3)cc(=O)n2[nH]1`, the inhibition is 60.1% (active). `COc1ccccc1NC(=O)CSc1nnc(Cn2nnc(-c3ccccc3)n2)n1-c1ccccc1`: the inhibition is 40.2%. With `Cc1cc(NC(=O)COC(=O)c2ccc(F)c(S(=O)(=O)N3CCOCC3)c2)no1`, the inhibition was -0.2%. As for `O=C(CS(=O)(=O)Cc1ccccc1)Nc1cccnc1`, the inhibition is -3.4%. On to `O=C(OCc1cn(-c2ccc(Cl)c(Cl)c2)nn1)c1ccccc1Cl`, for which the inhibition is -32.3%. With `CO/N=C/c1ccc(N2CCN(C(=O)c3cccc(Cl)c3)CC2)c([N+](=O)[O-])c1`, the inhibition is 14.4%.

Regarding `CCN(CC)S(=O)(=O)c1ccc2c3c(cccc13)C(=O)S2`, the inhibition is -46.8%. Turning to `O=C(O)c1cc(S(=O)(=O)N2CCCCCC2)c(Cl)cc1Cl`, the inhibition is 22.4%.

For the molecule `CC(C)OC(=O)C(C#N)c1nc2ccccc2nc1N1CCN(Cc2ccccc2)CC1` (centres undefined), the inhibition is 62.6% (active). To `O=[N+]([O-])c1ccccc1NCc1ccc(Cl)cc1` belongs 18%; to `COC(=O)c1ccc(NC(=O)Nc2ccc(C)cc2)cc1`, 34.6%.

With `CC(C)(C)C(=O)Nc1ccc(C(=O)N/N=C/c2ccccc2OC(=O)c2ccc(Cl)cc2Cl)cc1`, the inhibition was 21.5%. Consider `Cc1cc(C)n2nc(C(=O)Oc3ccc4c(c3)OCO4)nc2n1`, for which the inhibition is -31.5%. In the case of `O=C(O)C1CC=CCC1C(=O)NCCc1ccccc1` (centres undefined), the inhibition was -21.1%. The figure for `Cc1noc(C)c1CSCC(=O)Nc1nc2ccc(Oc3ccccc3)cc2s1` is 44.1%; for `O=C(Nc1ncccn1)c1cccs1` it is -3.3%. `CCCCn1c(CCCNC(=O)CC)nc2ccccc21`: the inhibition was -16.5%. On to `COc1ccc(Nc2nc(Cl)nc(NCc3ccco3)n2)cc1`, for which the inhibition is 5.9%.

Regarding `CCOc1ccc(C(=O)N(Cc2ccc(N(C)C)cc2)C2CCS(=O)(=O)C2)cc1` (centres undefined), the inhibition is 65.3% (active). `Cc1nnc(OCC(=O)NCCC2=CCCCC2)c2ccccc12`: the inhibition was -29.1%.

Turning to `Cc1cccc(N2CCN(C(c3ccccc3)c3nnnn3CC3CCCO3)CC2)c1C` (centres undefined), the inhibition was 37.3%. Regarding `O=C(C(c1ccccc1)c1ccccc1)N1CCN(CC(O)COc2ccccc2)CC1` (centres undefined), the inhibition is 65.6% (active). With `CCOC(=O)C1CCN(C(=O)Cc2c(C(=O)O)[nH]c3ccccc23)CC1`, the inhibition is 5.4%. As to `O=C(c1ccc(Cl)c(Cl)c1)N1CCCC1`, the inhibition was 7%. `CCOC(=O)CN1C(=O)C(O)(CC(=O)c2ccccn2)c2ccccc21` (centres undefined): the inhibition was 26%. Regarding `CC(NCCO)C(=O)C12CC3CC(CC(C3)C1)C2` (centres undefined), the inhibition is -0.7%.

Regarding `O=C(CCCn1c(SCC(=O)c2ccccc2)nc2ccccc2c1=O)NCC1CCCO1` (centres undefined), the inhibition is 91.9% (active).

Turning to `CCCCc1nc2ccccc2c(=O)n1NC(=O)c1c(O)c2cccc3c2n(c1=O)CC3`, the inhibition was 20.8%. Regarding `CC(C)Cn1c(CN(Cc2ccccc2)Cc2ccccc2)nc2c1c(=O)n(C)c(=O)n2C`, the inhibition was 72.2% (active).

As to `COc1ccc(CC(=O)Nc2ccc(-c3nnc(-c4ccccc4)o3)cc2)cc1`, the inhibition is 19%.

These data come from PubChem BioAssay AID777 (Sanford-Burnham Center for Chemical Genomics, 2007).
